# KB-3-1 cytotox – kills parental KB-3-1 adenocarcinoma cells; KB-3-1 viability, CellTiter-Glo ATP luminescence, 72 h; actives 1.4% (n = 400,000); Potency, µM (highest dose often 46.1 µM), most hits filed as cytotoxic; also: nearly all actives have a fitted effect of over 60% in size
#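 72 h, 37 °C compound treatment of KB-3-1 parental cells; CellTiter-Glo added, 10 min, luminescence read. Data corrected against DMSO-only plates and normalized before curve fitting.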
# HT1080 IDH1KD tx – kills HT-1080 cells with IDH1 knockdown; HT-1080 IDH1 knockdown viability, ATP luminescence, 48 h; AID 686971; Potency, µM (titrated, usually from 46.1 µM), inactives show at the top dose activity, negative = toxicity, hits mostly cytotoxic; actives 2% (n = 360,000);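 also: 0% = DMSO wells and -100% = cell-free medium wells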
#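 Cytotoxicity counter-line: IDH1KD HT-1080, 48 h, CellTiter-Glo. Curves classed by r2, magnitude and activity.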
# DT40 TDP1 no CPT – qHTS for Inhibitors of human tyrosyl-DNA phosphodiesterase 1 (TDP1): qHTS in cells in absence of CPT. DT40 Tdp1-/- hTDP1 cells, no CPT, ATP luminescence, 48 h. Potency, µM (titrated, usually from 46.2 µM), for the others: at the top dose activity change, negative = growth inhibition, most hits filed as inhibitors. actives 15% (n = 420,000); also: nearly all actives have a fitted effect of over 55% in size
#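 Luminescent ATP content (CellTiter-Glo) served as the growth readout. Knockout chicken DT40 cells expressing human TDP1 were exposed to compounds without camptothecin for a minimum 48 hr at 37 °C.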
# DT40 TDP1 CPT – growth inhibition of DT40 Tdp1-/-;hTDP1 cells with camptothecin (screen for TDP1 inhibitors); actives 12% (n = 420,000); Potency, µM (top dose mostly 46.2 µM), for inactives: at the top dose activity change, negative = growth inhibition, most hits filed as inhibitors; chicken DT40 Tdp1-/-;hTDP1 cells + 20 nM CPT, ATP luminescence, 48 h; also: nearly all actives have a fitted effect of over 55% in size
#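 Chicken DT40 Tdp1-/- cells stably complemented with human TDP1 were seeded at 400 cells/well in medium containing 20 nM camptothecin, exposed to pin-transferred compounds, and grown at 37 °C for at least 48 hr. Viability was read as ATP luminescence.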
# HT1080NT lethal – kills 2HG-producing HT-1080-NT fibrosarcoma cells | Potency, µM (titrated, usually from 46.1 µM), for the others: at the highest dose activity, negative = less viability, hits mostly cytotoxic | actives 1.6% (n = 360,000) | AID 686970 | HT-1080-NT fibrosarcoma viability, CellTiter-Glo ATP luminescence, 48 h;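 also: NT is the 2HG producing partner of a matched IDH1 knockdown line; 0% = DMSO-treated cells and -100% = media-only wells without cells; nearly all actives have a fitted effect of over 55% in size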
#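 HT-1080-NT fibrosarcoma cells (2HG-overproducing), 750 cells/well in RPMI with 5% FBS, dosed after 2 h and incubated 48 h at 37C. CellTiter-Glo luminescence normalized to DMSO and no-cell wells; concentration-response curves fitted and classed.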
# KB-V1 MDR tox – KB-V1 MDR subline cytotoxicity | KB-V1 MDR cells viability, CellTiter-Glo, 72 h | Potency, µM (doses to about 46.1 µM), hits mostly cytotoxic | actives 3.4% (n = 400,000) | AID 1347076; also: nearly all actives have a fitted effect of over 60% in size
#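 Cells of the MDR subline KB-V1 are plated, dosed with compound at multiple concentrations, and incubated 72 h at 37 degrees C; CellTiter-Glo is then added and luminescence read after 10 min.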
# An asterisk follows results filed as active; i = inactive; ? = inconclusive; · = no result shown; [ ] = dose if it differs, or a comment. Compounds with a hit are over-represented: about 19% of the library has one in this group of screens. Calls follow the shape of the dose curve; as a rule, active = well fitted curve in the direction sought with a large enough effect; inconclusive = small, poorly fitted or top-dose-only effect, or another doubt; inactive = no such curve, though single readings can be large; an effect the other way counts as inactive or inconclusive. Unless noted, % is scaled to controls: 0 for no effect and ±100 for the full control effect; potency is read from the fitted curve at half-maximal effect.
SMILES,KB-3-1 cytotox,HT1080 IDH1KD tx,DT40 TDP1 no CPT,DT40 TDP1 CPT,HT1080NT lethal,KB-V1 MDR tox
COc1ccccc1-c1cc(NC(C)=O)c2ncc(-c3ccccc3)n2c1,i,?,9.2µM*,21µM*,23µM*,?
CC(Oc1cccc(Cl)c1)C(=O)Nc1cc(S(=O)(=O)N2CCOCC2)ccc1N1CCCCC1 (stereo not drawn),?,-12%,21µM*,?,-29%,18µM*
CCOC(=O)Nc1cc2c(c(N)n1)N=C(c1ccccc1)CN2,0.18µM*,?,0.041µM*,0.21µM*,0.46µM*,0.13µM*
COc1cc(OC)cc(C(=O)Nc2ccc(-n3cnnn3)c(C)c2)c1,i,-3%,?,-24%,-7%,?
CC(C)CC(=O)NC(=S)Nc1nc(-c2cccc3ccccc23)cs1,?,?,21µM*,-17%,-16%,?
NC(=O)CC(NC(=O)c1ccc(Br)cc1)c1ccc(NC2CCCCC2)c([N+](=O)[O-])c1 (stereo not drawn),i,8%,16µM*,15µM*,15%,i
O=[N+]([O-])c1cc(C(F)(F)F)ccc1N1CCN(S(=O)(=O)c2ccc3ccccc3c2)CC1,18µM*,-13%,?,?,-7%,5.2µM*
NC(=O)C1C2CCC(C2)C1C(N)=O (stereo not drawn),i,-6%,-19%,?,1%,i
CCCCN(C(=O)C1CCCO1)c1c(N)n(CC(C)C)c(=O)[nH]c1=O (stereo not drawn),i,0%,13%,18%,5%,i
CC(=O)c1nnn(-c2cccc(C#N)c2)c1C,i,-3%,-1%,16%,16%,i
COc1ccc(-n2nc3c(c2NC(=O)CCl)CSC3)cc1,23µM*,7.3µM*,2.3µM*,2.6µM*,21µM*,?
C/C(Cl)=C\Cn1c(O)c(N=NC(N)=S)c2ccccc21,?,-24%,3.7µM*,4.1µM*,-30%,9.2µM*
Cc1cc(NC(=O)Nc2nc3c(s2)CCCCCC3)ccc1Br,i,·,18µM*,21µM*,·,i
CCCCCCSc1cc(-c2nc3ccc(Cl)cn3c2NC2CCCCC2)ccc1OC,i,9%,16µM*,?,14%,i
CCN(CC)S(=O)(=O)c1cc(NC(=O)c2ccccc2OCc2c(C)noc2C)ccc1C,i,-10%,16µM*,16µM*,-7%,7.3µM*
Cc1ccc(N2C(=O)c3ccc(C(=O)N4CCOCC4)cc3C2=O)cc1C,i,12%,3%,-2%,11%,i
COc1ccc(OC)c(NC(=O)Cn2c(=O)cc(-c3ccccc3)c3c(C)nn(C)c32)c1,i,·,21µM*,?,·,i
O=C(Nc1ccccc1N1CCN(C(=O)c2ccccc2)CC1)c1ccc(Cl)cc1,i,-20%,23µM*,?,-29%,i
COc1cc(CCC(=O)Nc2ccc(C)c(S(=O)(=O)N(C)C)c2)cc(OC)c1OC,i,?,21µM*,15µM*,-3%,?
COCCCNC(=O)Cc1c(C)c2c(cc(C)c3c(C(C)(C)C)coc32)oc1=O,5.2µM*,2.9µM*,1.3µM*,1.3µM*,4.1µM*,5.2µM*
C/C=C(/CC[C@@H](C)[C@H]1CC[C@H]2C3=CC[C@H]4[C@H](C)[C@@H](O)CC[C@]4(C)[C@H]3CC[C@]12C)C(C)C,·,·,-21%,-6%,·,·
COCC(=O)Nc1ccc2c(c1)OCC(=O)N2Cc1ccc(C)cc1,i,-5%,5%,7%,2%,i
COc1cccc(/C=N/Nc2cc(N3CCOCC3)ncn2)c1O,10µM*,5.8µM*,6.5µM*,5.8µM*,?,i
Cc1cc(Br)c2nc(-c3ccccc3)c(Cc3cccc(Cl)c3)n2c1,i,3%,?,?,8%,i
CCc1ccc2c(c1)C1(NN=C(c3ccc(C)cc3)S1)C(=O)N2 (stereo not drawn),?,21µM*,8.2µM*,16µM*,?,?
SMILES,KB-3-1 cytotox,HT1080 IDH1KD tx,DT40 TDP1 no CPT,DT40 TDP1 CPT,HT1080NT lethal,KB-V1 MDR tox
CCc1ccc(NC(=O)C(=O)NCC(c2cccnc2)N2CCN(Cc3ccccc3)CC2)cc1 (stereo not drawn),i,·,8.2µM*,12µM*,·,i
CCc1nnc(N2C(=O)c3ccc(Oc4ccc([N+](=O)[O-])cc4)cc3C2=O)s1,i,4%,?,?,4%,i
O=C1CCCN1CCCNc1nc2c(S(=O)(=O)c3ccccc3)nnn2c2ccc(Cl)cc12,?,?,?,21µM*,?,?
COc1cccc(N2CN(CCc3ccccc3)CNC2=S)c1,i,14%,?,6%,12%,i
O=C1NC(=S)S/C1=C\c1cc(Cl)cc(Cl)c1O,?,10%,?,?,-3%,i
Cc1ccc(N=C2NC(=O)/C(=C/c3cccn3C)S2)c(C)c1,i,-20%,6.5µM*,?,-18%,23µM*
CCCc1nc2ccc(N)cc2c(=O)n1Cc1ccccc1Cl,i,-12%,13%,13%,-3%,i
COc1cc(Cl)c(C)cc1NC(=O)CSc1nc2c(c(=O)[nH]1)CCC2,i,·,?,-28%,·,i

# Screening data: PubChem, National Center for Advancing Translational Sciences (NCATS)
